Measurements: PubChem BioAssay (Tox21)
Values without a mark were called inactive. Records with an inconclusive call do not appear. A call without a number means that no potency is given here. The source made the active and inactive calls. Unless noted, calls come from the whole dose curve; as a rule, active = well fitted curve in the direction sought with a large enough effect in the repeat runs; inconclusive = weak or mixed curves; inactive = no such curve, though single readings can be large; an effect the other way counts as inactive or inconclusive.

Key:
[1] = molecular target: Progesterone receptor (Homo sapiens) (UniProt P06401); assay: qHTS assay to identify small molecule agonists of the progesterone receptor (PR) signaling pathway (AID 1346784; calls by dose curve; note: nearly all actives have a fitted effect of over 30% in size)
Chain of Progesterone receptor (Homo sapiens) (P06401 whole entry, looked up): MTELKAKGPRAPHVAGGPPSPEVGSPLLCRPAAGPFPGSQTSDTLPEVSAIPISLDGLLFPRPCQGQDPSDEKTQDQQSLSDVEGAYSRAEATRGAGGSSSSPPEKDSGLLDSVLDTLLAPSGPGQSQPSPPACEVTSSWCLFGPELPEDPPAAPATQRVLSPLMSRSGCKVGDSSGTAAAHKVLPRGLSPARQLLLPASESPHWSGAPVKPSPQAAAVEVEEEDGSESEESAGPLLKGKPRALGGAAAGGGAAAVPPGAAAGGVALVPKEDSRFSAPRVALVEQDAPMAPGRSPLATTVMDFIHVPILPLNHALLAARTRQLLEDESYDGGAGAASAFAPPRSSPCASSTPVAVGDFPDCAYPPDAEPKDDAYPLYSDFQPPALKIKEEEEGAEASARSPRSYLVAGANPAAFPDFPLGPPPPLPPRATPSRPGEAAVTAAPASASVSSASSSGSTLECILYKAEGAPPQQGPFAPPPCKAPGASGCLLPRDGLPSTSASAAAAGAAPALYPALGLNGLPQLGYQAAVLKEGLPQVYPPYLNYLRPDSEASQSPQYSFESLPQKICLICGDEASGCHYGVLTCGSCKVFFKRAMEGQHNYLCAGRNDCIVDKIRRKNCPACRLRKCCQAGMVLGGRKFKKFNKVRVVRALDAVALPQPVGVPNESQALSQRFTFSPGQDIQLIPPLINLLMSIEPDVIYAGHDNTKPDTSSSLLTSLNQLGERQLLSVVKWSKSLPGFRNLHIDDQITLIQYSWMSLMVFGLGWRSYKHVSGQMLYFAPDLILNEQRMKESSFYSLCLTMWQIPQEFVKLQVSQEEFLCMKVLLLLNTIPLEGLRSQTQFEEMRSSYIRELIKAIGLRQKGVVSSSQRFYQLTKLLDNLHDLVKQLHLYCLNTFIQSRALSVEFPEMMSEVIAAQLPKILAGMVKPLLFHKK
How it was run: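 Fluorescence from LiveBLAzer B/G FRET substrate cleavage (2 hr, RT) reported PR activation in PR-UAS-bla HEK 293T cells treated 16 hr at 37C/5% CO2 with compounds; medium contained 2% charcoal-stripped FBS.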

[2] = molecular target: Progesterone receptor (Homo sapiens) (UniProt P06401); assay: qHTS assay to identify small molecule antagonists of the progesterone receptor (PR) signaling pathway (AID 1346795; active = well fitted inhibition curve with a large enough effect in the signal ratio in the repeat runs, not every such curve was filed as active; the % refers to the signal ratio; note: potency is the fitted concentration of half-maximal effect)
How it was run: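 Fluorescence intensity measured 2 hr after adding beta-lactamase FRET substrate to PR-UAS-bla HEK293T cells that had been co-treated 16 hr with compound and 1 nM R5020 (final concentration) in 2% charcoal-stripped FBS.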

[3] = qHTS assay to identify small molecule antagonists of the progesterone receptor (PR) signaling pathway - cell viability counter screen (AID 1346798); note: series mostly up to about 92 µM; nearly all actives have a fitted effect of over 50% in size
How it was run: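 CellTiter-Glo luminescence; PR-UAS-bla HEK293T, 3,000 cells/well; compound + R5020, 16 hr, 37C/5% CO2; 30 min RT before read.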

[4] = qHTS assay to identify small molecule antagonists of the TGF-beta/Smad signaling pathway - cell viability counter screen (AID 1346824); note: nearly all actives have a fitted effect of over 50% in size
How it was run: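 Cytotoxicity counter-screen run in the same wells as the beta-lactamase Smad reporter read: CellTiter-Glo luminescence after 30 min at room temperature. HEK 293T SBE-bla cells had 5 hr compound exposure at 37 C with TGF-beta1 (0.25 ng/mL stock).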

[5] = qHTS assay to identify small molecule agonists of the TGF-beta/Smad signaling pathway - cell viability counter screen (AID 1346829); note: top concentration of the series differs between compounds; nearly all actives have a fitted effect of over 45% in size
How it was run: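 In parallel with the Smad reporter read, viability of HEK 293T cells stably carrying SBE-bla is quantified by ATP luminescence following 5 hr compound treatment.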

[6] = molecular target: Thyrotropin-releasing hormone receptor (Homo sapiens) (UniProt P34981); assay: qHTS assay to identify small molecule antagonists of the thyrotropin-releasing hormone receptor (TRHR) signaling pathway (AID 1346877; active = well fitted inhibition curve with a large enough effect in the repeat runs, not every such curve was filed as active; note: series mostly up to about 51 µM)
Chain of Thyrotropin-releasing hormone receptor (Homo sapiens) (P34981 whole entry, looked up): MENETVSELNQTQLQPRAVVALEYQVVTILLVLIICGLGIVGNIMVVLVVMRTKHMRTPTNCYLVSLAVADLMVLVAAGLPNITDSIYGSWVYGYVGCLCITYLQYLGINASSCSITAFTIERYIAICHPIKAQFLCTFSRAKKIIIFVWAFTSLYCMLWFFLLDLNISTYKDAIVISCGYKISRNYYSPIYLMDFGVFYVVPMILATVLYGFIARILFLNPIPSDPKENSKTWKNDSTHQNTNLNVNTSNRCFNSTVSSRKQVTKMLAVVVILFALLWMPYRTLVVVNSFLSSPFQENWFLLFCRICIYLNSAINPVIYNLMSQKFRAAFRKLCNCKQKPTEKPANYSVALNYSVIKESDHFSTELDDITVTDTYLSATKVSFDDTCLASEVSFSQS
How it was run: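 Intracellular calcium fluorescence, read kinetically every second over 3 min, reports TRH-evoked signalling in HEK293 cells carrying TRHR. Test compounds were added 5 min ahead of a 1 nM TRH challenge.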

[7] = molecular target: Thyrotropin-releasing hormone receptor (Homo sapiens) (UniProt P34981); assay: qHTS assay to identify small molecule agonists of the thyrotropin-releasing hormone receptor (TRHR) signaling pathway (AID 1346891; calls by dose curve;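 note: HEK293 cells expressing TRHR with calcium dye readout; series mostly up to about 58 µM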)
How it was run: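 Compounds were tested as agonists at 15 concentrations, in triplicate, on TRHR-Hek293 cells; calcium-sensitive dye fluorescence was recorded for 3 min following addition.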

[8] = Caspase-3/7 induction in HepG2 cells by small molecules, qHTS assay (AID 1346978); note: nearly all actives have a fitted effect of over 15% in size
How it was run: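 Caspase-3/7 induction was measured by Caspase-Glo 3/7 luminescence (30 min, room temperature) after a 17 hr compound exposure of wild-type HepG2 cells seeded at 2,000 per well and pre-incubated 5 hr.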

[9] = Caspase-3/7 induction in CHO-K1 cells by small molecules, qHTS cell viability counter screen (AID 1346979); note: nearly all actives have a fitted effect of over 35% in size; note: potency is the fitted concentration of half-maximal effect
How it was run: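 Viability readout by fluorescence (CellTiter-Fluor) on wild-type CHO-K1 cells exposed for 16hr at 37C and 5% CO2 to compounds delivered in DMSO; reagent incubated 1hr before reading.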

[10] = Caspase-3/7 induction in CHO-K1 cells by small molecules, qHTS assay (AID 1346980); note: nearly all actives have a fitted effect of over 15% in size
How it was run: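 Luminescent Caspase-Glo 3/7 read (30min, room temperature) quantified apoptosis induction. Cells were wild-type CHO-K1, treated with compound for 17hr at 37 C and 5% CO2.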

[11] = molecular target: Nuclear receptor subfamily 1 group I member 2 (Homo sapiens) (UniProt O75469); assay: Human pregnane X receptor (PXR) small molecule agonists, qHTS assay (AID 1346982); note: nearly all actives have a fitted effect of over 35% in size; note: potency is the fitted concentration of half-maximal effect
Chain of Nuclear receptor subfamily 1 group I member 2 (Homo sapiens) (O75469 whole entry, looked up): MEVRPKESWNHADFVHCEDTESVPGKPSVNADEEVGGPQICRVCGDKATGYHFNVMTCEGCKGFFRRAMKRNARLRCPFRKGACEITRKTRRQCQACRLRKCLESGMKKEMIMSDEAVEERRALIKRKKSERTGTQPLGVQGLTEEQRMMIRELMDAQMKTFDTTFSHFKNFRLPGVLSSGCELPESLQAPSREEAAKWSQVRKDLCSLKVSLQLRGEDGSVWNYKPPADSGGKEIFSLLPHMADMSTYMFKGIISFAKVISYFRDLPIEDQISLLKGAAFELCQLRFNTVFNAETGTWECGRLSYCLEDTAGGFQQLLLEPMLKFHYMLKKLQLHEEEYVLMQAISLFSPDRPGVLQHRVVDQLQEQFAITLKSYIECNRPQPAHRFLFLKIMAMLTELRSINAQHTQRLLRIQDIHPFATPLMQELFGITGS
How it was run: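 Luciferase signal from ONE-Glo (30 min, room temperature) measured activation of hPXR-driven CYP3A4 reporter expression in PXR-Luc HepG2 cells treated with compounds for 24 hr at 37 C.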

[12] = molecular target: Cytochrome P450 2D6 (Homo sapiens) (UniProt P10635); assay: Cytochrome P450 Family 2 Subfamily D Member 6 (CYP2D6) small molecule antagonists: luciferase reporter qHTS assay (AID 1671196); note: nearly all actives have a fitted effect of over 50% in size; note: potency is the fitted concentration of half-maximal effect
Chain of Cytochrome P450 2D6 (Homo sapiens) (P10635 whole entry, looked up): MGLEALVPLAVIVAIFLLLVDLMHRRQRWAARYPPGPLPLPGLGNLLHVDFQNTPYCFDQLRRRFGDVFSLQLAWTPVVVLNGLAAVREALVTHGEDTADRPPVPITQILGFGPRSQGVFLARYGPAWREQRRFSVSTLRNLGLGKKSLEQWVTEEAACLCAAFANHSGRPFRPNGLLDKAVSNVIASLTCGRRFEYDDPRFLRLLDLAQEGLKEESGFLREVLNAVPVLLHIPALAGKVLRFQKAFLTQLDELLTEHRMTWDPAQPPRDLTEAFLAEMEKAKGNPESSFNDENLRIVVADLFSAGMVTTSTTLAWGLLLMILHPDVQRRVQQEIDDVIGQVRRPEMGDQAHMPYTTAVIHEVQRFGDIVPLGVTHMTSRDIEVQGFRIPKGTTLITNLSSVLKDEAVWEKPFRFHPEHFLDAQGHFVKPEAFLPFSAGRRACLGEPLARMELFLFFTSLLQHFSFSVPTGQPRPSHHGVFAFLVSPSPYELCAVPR
How it was run: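 Read-out is luminescence from luciferin formed by CYP2D6 turnover of a proluciferin substrate, recorded as relative luminescence units. Reactions ran 1 h at room temperature after NADPH regeneration solution was added.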

[13] = molecular target: Cytochrome P450 2C19 (Homo sapiens) (UniProt P33261); assay: Cytochrome P450 Family 2 Subfamily C Member 19 (CYP2C19) small molecule antagonists: luciferase reporter qHTS assay (AID 1671197); note: series mostly up to about 120 µM; nearly all actives have a fitted effect of over 65% in size
Chain of Cytochrome P450 2C19 (Homo sapiens) (P33261 whole entry, looked up): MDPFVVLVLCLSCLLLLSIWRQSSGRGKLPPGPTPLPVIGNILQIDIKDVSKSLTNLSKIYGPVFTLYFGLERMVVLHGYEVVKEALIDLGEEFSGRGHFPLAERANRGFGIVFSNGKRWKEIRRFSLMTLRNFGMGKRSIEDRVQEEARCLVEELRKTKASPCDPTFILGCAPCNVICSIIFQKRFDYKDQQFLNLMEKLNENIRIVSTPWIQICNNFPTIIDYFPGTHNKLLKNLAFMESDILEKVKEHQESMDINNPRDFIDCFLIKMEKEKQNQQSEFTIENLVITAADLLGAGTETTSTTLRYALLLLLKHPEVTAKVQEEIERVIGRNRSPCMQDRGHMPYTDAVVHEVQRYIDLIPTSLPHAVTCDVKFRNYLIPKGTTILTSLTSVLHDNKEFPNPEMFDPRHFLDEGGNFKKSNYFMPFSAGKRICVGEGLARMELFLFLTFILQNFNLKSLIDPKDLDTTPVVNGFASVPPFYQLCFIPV
How it was run: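 Compounds were tested on CYP2C19 activity via proluciferin conversion to luciferin. The 37C, 1 h reaction followed NADPH addition; detection reagent stopped it.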

[14] = qHTS assay to identify small molecule agonists of the progesterone receptor (PR) signaling pathway - cell viability counter screen (AID 1346799; calls by dose curve; note: nearly all actives have a fitted effect of over 45% in size)
How it was run: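 In parallel with the beta-lactamase readout, cytotoxicity toward PR-UAS-bla HEK293T cells was measured by CellTiter-Glo luminescence following 16 hr compound incubation in 2% charcoal-stripped FBS medium.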

[15] = qHTS assay to identify small molecule agonists of the TGF-beta/Smad signaling pathway (AID 1346859; active = well fitted activation curve with a large enough effect in the signal ratio in the repeat runs, not every such curve was filed as active; the % refers to the signal ratio; note: series mostly up to about 77 µM)
How it was run: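 After overnight seeding, SBE-bla HEK 293T cells are dosed with compounds in DMSO and kept 5 hr at 37 C, 5% CO2. LiveBLAzer-type FRET substrate is then applied for 2 hr at room temperature.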

[16] = Human pregnane X receptor (PXR) small molecule agonists, qHTS cell viability counter screen (AID 1346977); note: nearly all actives have a fitted effect of over 50% in size; note: potency is the fitted concentration of half-maximal effect
How it was run: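 Viability counter screen: CellTiter-Fluor signal in PXR-Luc HepG2 cells, 24hr compound exposure, 37C, 5% CO2.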

[17] = Caspase-3/7 induction in HepG2 cells by small molecules, qHTS cell viability counter screen (AID 1346981); note: series mostly up to about 92 µM; nearly all actives have a fitted effect of over 30% in size
How it was run: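 HepG2, WT, 2,000 cells/well; 5 hr pre-incubation 37 C/5% CO2; compound pin-transferred from DMSO; 16 hr exposure; CellTiter-Fluor, 1 hr; fluorescence read.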

SMILES | Potency [1] | Potency [2] | Potency [3] | Potency [4] | Potency [5] | Potency [6] | outcome [7] | Potency [8] | Potency [9] | Potency [10] | Potency [11] | Potency [12] | Potency [13] | Potency [14] | Potency [15] | Potency [16] | Potency [17]
Cc1cc(-c2ccc(N=Nc3cc(S(=O)(=O)O)c4ccccc4c3N)c(C)c2)ccc1N=Nc1cc(S(=O)(=O)O)c2ccccc2c1N | inactive | inactive | inactive | inactive | inactive | inactive | inactive | inactive | 54.8 µM (active) | inactive | 19.4 µM (active) | 2.26 µM (active) | inactive | – | – | – | –
S=c1nccc[nH]1 | inactive | – | inactive | inactive | inactive | inactive | inactive | inactive | inactive | inactive | inactive | 31.8 µM (active) | – | inactive | inactive | inactive | –
CC(C)=CCNc1ncnc2c1ncn2[C@@H]1O[C@H](CO)[C@@H](O)[C@H]1O | inactive | inactive | inactive | – | – | inactive | inactive | – | 11.9 µM (active) | inactive | 9.44 µM (active) | inactive | inactive | – | inactive | 13.3 µM (active) | –
CCO[C@@H]1O[C@H](C(COCc2ccccc2)OCc2ccccc2)[C@H](OCc2ccccc2)[C@H]1O (stereo partly drawn) | inactive | 26.6 µM (active) | – | inactive | inactive | inactive | inactive | inactive | 29.8 µM (active) | inactive | – | 38.9 µM (active) | – | inactive | inactive | – | –
CN1CCN2c3ccccc3Cc3ccccc3C2C1 (stereo not drawn) | inactive | – | inactive | inactive | inactive | inactive | inactive | inactive | inactive | inactive | – | – | – | inactive | inactive | inactive | –
CCCC(=O)OCCc1ccccc1 | inactive | – | inactive | inactive | inactive | inactive | inactive | inactive | – | inactive | inactive | inactive | inactive | inactive | inactive | inactive | inactive
